Reference: PubChem BioAssay AID2314 (National Center for Advancing Translational Sciences (NCATS), 2010)
About 37,000 (12%) of roughly 300,000 compounds were called active. For the sample, actives were picked, then their nearest neighbours and some compounds at random. A number with no mark means an inactive call. Cut-off read from the data, not from the text of the source: active = max response mostly above about 13% (no sharp cut-off); inactive = mostly below about 14%.

Assay: Cycloheximide Counterscreen for Small Molecule Inhibitors of Shiga Toxin; note: read at 38.3 µM for the half of the compounds with a filed dose; 0% is about no effect
Details: cell reporter, cycloheximide protein synthesis inhibition counterscreen; hits give high values

Structure (SMILES) | max response
O=C(CSc1nc(-c2ccccc2)cs1)Nc1cccc([N+](=O)[O-])c1 | 39.4% (active)
Cc1cccc(N2C(=O)SC(SC(=Nc3ccccc3)Nc3ccccc3)C2=O)c1 (stereo not drawn) | 50% (active)
COc1cccc(CNC(=O)c2nnn(CC(=O)Nc3cc(C)ccc3C)c2N)c1 | 7.9%
O=C(OCCN=C1NS(=O)(=O)c2ccccc21)c1cccc([N+](=O)[O-])c1 | 0.837%
COc1ccc(C(=O)COC(=O)Cn2cnc3c2c(=O)n(C)c(=O)n3C)c(OC)c1 | -1.6%
CCOc1ccc(-c2noc(CCC(=O)NC3CCCC3)n2)cc1OC | -5.32%
COc1cc(/C=C/C(=O)N2CCc3ccccc3C2)cc(OC)c1OC | 0.558%
COC(=O)c1c(C)c(C)nc(N)c1C#N | 5.15%
Cc1csc(NC(=O)CSc2nnc(-c3cccnc3)o2)n1 | -7.35%
Cn1c(=NC(=O)c2cnccn2)sc2ccccc21 | 26% (active)
OC(CNCCc1ccc(Cl)cc1Cl)COc1ccccc1 (stereo not drawn) | -1.8%
COc1ccc(S(=O)(=O)NC(C)C(=O)NCc2ccncc2)cc1Cl (stereo not drawn) | -5.01%
COC(=O)CSc1nccc(-c2cccs2)n1 | 17%
CCOc1ccccc1NC(=O)CCS(=O)(=O)c1cccc2nsnc12 | -6.23%
Cc1ccc(OCC(=O)NCCCNC(=O)c2cccnc2)cc1C | -4.42%
Cc1ccc(C(=O)CSc2nc3ccccc3c(=O)n2N)o1 | 34.6% (active)
O=C(Nc1nnc(SCc2c(Cl)cccc2Cl)s1)C1CCCO1 (stereo not drawn) | 28% (active)
CCCCCCCC(=O)NC(Nc1ccccc1OC)C(Cl)(Cl)Cl (stereo not drawn) | 1.89%
Cc1ccc(NC(=O)Nc2cccc(C(F)(F)F)c2)nc1 | 9.81%
C/C(N)=C(/C#N)C(=O)COC(=O)c1cc(-c2ccccc2)nc2ccc(Br)cc12 | -2.32%

Structure (SMILES) | max response
CCCc1cc(=O)[nH]c(SCC(=O)c2cc(C)n(CCC)c2C)n1 | 7.55%
O=C(c1cccs1)N1CCN(C(=O)N2CCOCC2)CC1 | -2.36%
Cc1ccc(CCNC(=O)c2ccc3nc4ccccc4c(=O)n3c2)cc1 | 4.5%
COc1ccc(CCNC(=O)C(=O)Nc2ccc3nc4n(c(=O)c3c2)CCCCC4)cc1OC | -0.998%
O=C1CSC2=NCN(c3ccccc3)CN12 | 1.46%
CN(Cc1cnccn1)C(=O)c1cc(COc2cccc(C(F)(F)F)c2)on1 | 37.1% (active)
COc1cc2ccccc2cc1C(=O)Nc1ccc(S(=O)(=O)Nc2cc(C)on2)cc1 | -2.65%
CC1CN(c2nc(Nc3ccccc3)nc(N)c2[N+](=O)[O-])CC(C)O1 (stereo not drawn) | 1.21%
O=C(Nc1ccccc1N1CCN(C(=O)c2ccccc2)CC1)c1ccc2c(c1)OCO2 | -1.45%
Clc1cc(NC2CCCCC2)ncn1 | 3.36%
Fc1ccccc1CNC(=S)Nc1ccc(Cl)cc1 | 6.56%
O=C(Nc1ccccc1N1CCN(c2ccccc2)CC1)c1cccc(F)c1 | -4.37%
COC(=O)C(C)n1cnc2c(nnn2-c2ccc(F)cc2)c1=O (stereo not drawn) | -2.37%
CC(=O)Nc1ccc(S(=O)(=O)NCC2CCC(C(=O)NCCc3ccccc3)CC2)cc1 (stereo not drawn) | -1.06%
O=C(Nc1ccc(Br)cc1)c1cc(S(=O)(=O)Nc2ccccn2)ccc1Cl | 0.597%
O=C(N/N=C/c1ccc(Cl)c(Cl)c1)c1ccc2nc[nH]c2c1 | 16.3% (active)
CCCCc1nn(-c2ccccc2C(F)(F)F)c(=O)n1Cc1ccc(-c2ccccc2S(=O)(=O)NC(=O)c2sccc2C)cc1 | -3.92%
COCCCNC(=O)/C=C/c1ccc(OCc2c(F)cccc2Cl)cc1 | -7.84%
O=C(Oc1ccc(-c2nc(-c3ccccn3)no2)cc1)c1ccccc1 | 31% (active)
CCCCNC(=O)CSc1nc2ccc(NC(=O)CSc3nnc(COc4ccccc4C)n3C)cc2s1 | 5.25%

Structure (SMILES) | max response
CCOC(=O)c1ccccc1NS(=O)(=O)c1c(C)nc2sccn2c1=O | -3.59%
Cc1ccc(C(=O)OCC(=O)NC(=O)Cc2ccccc2)c(O)c1 | 4.77%
CCOC(=O)CNc1nc2ccccc2n2c(C)nnc12 | 7.6%
CC[n+]1c(C)n(-c2ccccc2)c2ccc(NC(C)=O)cc21 | 8.88%
C[C@H]1CCC(=O)N([C@H](CSc2ccccc2)Cc2ccccc2)CC1 | 6.38%
CCCN(CCC)C(=S)Nc1cc(C(=O)OC)ccc1C(=O)OC | -1.36%
O=C(O)c1ccccc1-c1ccccc1C(=O)NCCc1ccccc1 | 0.507%
CCCCOC(=O)Nc1nnc(CC(=O)NCc2ccccc2)s1 | -2.89%
CCC(=O)OCc1c(C(F)(F)F)nn(C)c1Oc1cccc(C(F)(F)F)c1 | -1.08%
CCCc1ccc(OCCNC(=O)c2ccccc2Br)cc1 | 16.2% (active)
O=C(CCc1ccccc1)NCCc1cccs1 | 36.1% (active)
CS(=O)(=O)c1sc(C(=O)NC(=S)Nc2ccc(OC(F)(F)F)cc2)c2c1C=CCC2 | 1.1%
O=c1/c(=C/c2ccc(CNS(=O)(=O)c3ccccc3)o2)sc2n1CCN=2 | -4.34%
CCc1ccc(NC(=O)Nc2ccncc2)cc1 | 28.8% (active)
C/C(CC(=O)NCc1ccc(Cl)cc1)=N\NC(=O)COc1ccc(C)cc1Br | -1.26%
Cc1ccc(-c2cc(C(=O)N3CCC4(CC3)OCCO4)no2)cc1 | 24.4% (active)
CC(=O)c1c(C)[nH]c(C(=O)COC(=O)c2cccc(S(=O)(=O)N(C)c3ccccc3)c2)c1C | 6.94%
CC(C)c1nc(-c2ccccn2)no1 | 22.8% (active)
